From PubChem BioAssay come the findings set out here.

Where “and” joins values, the source holds several entries; their conditions need not be identical. Identical values can stand only once. Calls of active or inactive are those of the source.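 Rule for the calls, unless noted: active = compounds whose cell count with miR-34 switched on is under 0.7 times the count with it off; inactive = the rest.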

Experiment [1] in a line: sensitizers of A549 cells to miR-34 induction, primary screen, imaging, A549 dox-inducible miR-34, nuclei and caspase counts (AID 1347080). The note with it: A549 miR-34 inducible, Hoechst nuclei count, 48 h.
Experiment [2] in a line: survival rescue of mitochondrial mutant cells in low glucose, primary screen, MELAS cybrids, Rieske KO mouse fibroblasts, CellTiter-Glo (AID 1508586;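 active = mean z-score across replicates of 1.96 or higher in either the MELAS or the Rieske mutant cell line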;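 note: z relative to plate mean and SD of compound and empty wells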). In general terms: In ATP-based viability assays light output follows the ATP content of the culture.
Experiment [3] has as its target NAD(+) hydrolase SARM1 (Homo sapiens) (UniProt Q6SZW1). The experiment is described as follows: SARM1 TIR NADase inhibitors, cell lysate, NAD-Glo luminescence (AID 1508614;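 active = compound whose remaining NAD level is above about 45 nM, limit read from the data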;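 note: higher remaining NAD means stronger inhibition of SARM1 NADase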). The conditions noted are these: SAM-TIR HEK293T lysate NADase, at 1 µM, stronger effect = higher value.
Experiment [4] in a line: viability rescue of complex I mutant cybrids, primary screen, cell-based, galactose medium, ATP luminescence (AID 1645843;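 active = z-score of at least 1.8 in each of two replicates, scored against plate mean and spread of sample wells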;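 note: positive z means more ATP and so rescue of galactose-driven cybrid death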). The conditions noted are these: complex I mutant cybrid cells, 72 h, stronger effect = higher value.
Experiment [5] addresses Mitogen-activated protein kinase 7 (Homo sapiens) (UniProt Q13164). Nature of the experiment: ERK5 transactivation activators in reporter cells, primary screen, cell-based, HTS (AID 1508626;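 active = luciferase signal above three times the same-plate solvent-only control wells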;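 note: luciferase driven by Gal4-ERK5 fusion binding five Gal4 sites before minimal TATA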). The conditions noted are these: HeLa Gal4-ERK5 transactivation, 18 h, at 5 µM, stronger effect = higher value.
Where [6] appears, read: stronger effect = lower value, cell number ratio, induced over uninduced.
Where [7] appears, read: measured here: relative caspase fold change +Dox/-Dox.
The mark [8] stands for this setting: measured here: total cells with miR-34 induction, stronger effect = lower value.
Where [9] appears, read: measured here: total cells without miR-34 induction.
[10] abbreviates: MELAS cybrid survival, CellTiter-Glo 48 h, stronger effect = higher value.
[11] abbreviates: Rieske KO mouse fibroblast survival, CellTiter-Glo 72 h.

Mitogen-activated protein kinase 7 (Homo sapiens), sequence (Q13164 whole entry, looked up, the tested form may be a part): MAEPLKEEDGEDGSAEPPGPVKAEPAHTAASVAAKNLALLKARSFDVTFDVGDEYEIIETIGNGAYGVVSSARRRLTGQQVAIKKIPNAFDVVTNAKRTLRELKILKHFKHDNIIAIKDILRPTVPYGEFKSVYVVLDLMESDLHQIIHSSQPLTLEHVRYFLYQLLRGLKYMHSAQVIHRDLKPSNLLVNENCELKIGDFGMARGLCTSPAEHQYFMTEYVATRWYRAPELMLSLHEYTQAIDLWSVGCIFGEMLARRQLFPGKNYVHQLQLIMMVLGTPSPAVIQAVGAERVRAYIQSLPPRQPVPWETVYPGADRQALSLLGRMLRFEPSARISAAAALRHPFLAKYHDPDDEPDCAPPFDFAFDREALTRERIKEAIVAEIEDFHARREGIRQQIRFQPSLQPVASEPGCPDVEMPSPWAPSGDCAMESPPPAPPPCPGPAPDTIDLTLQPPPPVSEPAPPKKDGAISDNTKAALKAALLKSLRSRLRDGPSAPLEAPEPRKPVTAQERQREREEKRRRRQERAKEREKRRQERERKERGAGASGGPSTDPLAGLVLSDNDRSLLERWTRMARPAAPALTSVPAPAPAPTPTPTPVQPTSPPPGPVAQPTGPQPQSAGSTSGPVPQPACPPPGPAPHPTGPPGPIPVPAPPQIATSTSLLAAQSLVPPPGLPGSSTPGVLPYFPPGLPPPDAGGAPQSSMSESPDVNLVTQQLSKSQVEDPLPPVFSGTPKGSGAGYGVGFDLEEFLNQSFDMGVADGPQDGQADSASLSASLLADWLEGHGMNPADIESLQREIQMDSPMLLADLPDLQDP
NAD(+) hydrolase SARM1 (Homo sapiens), sequence (Q6SZW1 whole entry, looked up): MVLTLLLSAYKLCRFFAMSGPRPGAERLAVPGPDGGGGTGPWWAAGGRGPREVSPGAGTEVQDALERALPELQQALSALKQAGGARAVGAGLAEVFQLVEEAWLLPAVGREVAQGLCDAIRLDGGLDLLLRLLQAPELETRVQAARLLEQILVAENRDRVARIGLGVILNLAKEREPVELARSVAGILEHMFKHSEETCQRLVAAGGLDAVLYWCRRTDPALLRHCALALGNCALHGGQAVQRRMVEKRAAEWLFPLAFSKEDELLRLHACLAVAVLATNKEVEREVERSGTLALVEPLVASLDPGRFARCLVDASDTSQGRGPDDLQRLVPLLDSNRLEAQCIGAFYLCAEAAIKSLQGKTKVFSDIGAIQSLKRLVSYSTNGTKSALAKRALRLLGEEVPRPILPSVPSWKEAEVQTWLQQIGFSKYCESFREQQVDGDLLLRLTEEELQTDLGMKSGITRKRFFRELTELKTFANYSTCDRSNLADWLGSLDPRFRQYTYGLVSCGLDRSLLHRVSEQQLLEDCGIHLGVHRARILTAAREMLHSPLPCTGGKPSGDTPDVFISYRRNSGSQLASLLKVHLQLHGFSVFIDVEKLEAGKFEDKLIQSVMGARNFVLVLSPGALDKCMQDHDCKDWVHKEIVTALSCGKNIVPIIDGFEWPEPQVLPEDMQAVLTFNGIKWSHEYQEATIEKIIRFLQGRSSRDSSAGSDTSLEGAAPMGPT

As for `CCOC(=O)OC(C)OC1=C(C(=O)Nc2ccccn2)N(C)S(=O)(=O)c2ccccc21` (centres undefined), the fold change is 0.948 (inactive) and 0.916 (inactive) and 0.845 (inactive) in experiment [1] (setting [6]); 1.05 and 0.416 and 1.29 in experiment [1] (setting [7]). Further, the cell count in experiment [1] (setting [8]) was 9250 and 8630 and 9370; in experiment [1] (setting [9]), 9750 and 9420 and 11100. The z-score is -0.123 (inactive) and 0.743 (inactive) and 0.745 (inactive) in experiment [2] (setting [10]); -0.115 and 1.2 and 1.74 in experiment [2] (setting [11]); 0.855 (inactive) and 0.87 (inactive) in experiment [4]. For the same compound, in experiment [3], the remaining NAD was 10 nM (inactive).

For the compound `CC(C)(Oc1ccc(Cl)cc1)C(=O)O`, the fold change in experiment [1] (setting [6]) is 0.908 (inactive) and 0.929 (inactive) and 0.927 (inactive); in experiment [1] (setting [7]) it was 1.01 and 0.543 and 0.953. For the same compound, the cell count in experiment [1] (setting [8]) was 9250 and 7700 and 8560; in experiment [1] (setting [9]), 10200 and 8280 and 9240. Also, the z-score in experiment [2] (setting [10]) was -0.232 (inactive) and -0.856 (inactive); in experiment [2] (setting [11]), -0.207 and -0.151; in experiment [4] it was 0.98 (inactive). In addition, in experiment [3], the remaining NAD is 10 nM (inactive). In addition, the luciferase signal in experiment [5] was 72 AU (inactive).

As to `CCN1CC(CCN2CCOCC2)C(c2ccccc2)(c2ccccc2)C1=O` (centres undefined), the fold change is 0.947 (inactive) and 1 (inactive) in experiment [1] (setting [6]); 1.42 and 1.3 in experiment [1] (setting [7]). Further, the cell count in experiment [1] (setting [8]) is 7960 and 7680; in experiment [1] (setting [9]), 8400 and 7650. Further, the z-score in experiment [2] (setting [10]) is -0.295 (inactive) and -0.762 (inactive); in experiment [2] (setting [11]) it was -0.241 and -0.506; in experiment [4], 0.71 (inactive). The remaining NAD in experiment [3] is 10 nM (inactive).

Consider `O=C1c2ccccc2C(=O)c2c1ccc(O)c2O`, for which the figures for the fold change in experiment [1] (setting [6]) and in experiment [1] (setting [7]) were 0.918 (inactive) and 1.48, respectively. Moreover, the cell count in experiment [1] (setting [8]) was found to be 8090; in experiment [1] (setting [9]), 8800. Further, the z-score in experiment [2] (setting [10]) was -0.0543 (inactive); in experiment [2] (setting [11]) it was -0.449. Also, in experiment [5], the luciferase signal is 36 AU (inactive).

On to `CCCCCCCCCCCCCCCCOP(=O)([O-])OCC[N+](C)(C)C`, for which the fold change was 1 (inactive) and 0.955 (inactive) in experiment [1] (setting [6]); 0.961 and 1.28 in experiment [1] (setting [7]). Also, the cell count in experiment [1] (setting [8]) is 5900 and 10200; in experiment [1] (setting [9]) it was 5890 and 10700. Also, the z-score was -0.744 (inactive) in experiment [2] (setting [10]), -0.431 in experiment [2] (setting [11]) and -0.3 (inactive) in experiment [4]. Further, the remaining NAD in experiment [3] is 10 nM (inactive). Besides, the luciferase signal in experiment [5] is 132 AU (inactive).

Turning to `Cn1c(=O)c2c(ncn2CCO)n(C)c1=O`, the fold change was 0.968 (inactive) in experiment [1] (setting [6]) and 1.24 in experiment [1] (setting [7]). The cell count in experiment [1] (setting [8]) is 8860; in experiment [1] (setting [9]), 9160. Moreover, the figures for the z-score in experiment [2] (setting [10]) and in experiment [2] (setting [11]) were -0.0698 (inactive) and -0.0506, respectively. Also, in experiment [5], the luciferase signal is 196 AU (active).

As to `CN(C/C=C/C#CC(C)(C)C)Cc1cccc2ccccc12`, the fold change in experiment [1] (setting [6]) was 0.935 (inactive) and 0.938 (inactive); in experiment [1] (setting [7]), 4.07 and 1.16. The cell count in experiment [1] (setting [8]) is 11600 and 9190; in experiment [1] (setting [9]), 12400 and 9800. Moreover, the z-score in experiment [2] (setting [10]) is 0.287 (inactive) and -0.488 (inactive); in experiment [2] (setting [11]), -0.0957 and -0.937; in experiment [4], -1.48 (inactive). The remaining NAD in experiment [3] was 10 nM (inactive). Also, the luciferase signal in experiment [5] was 52 AU (inactive).

Regarding `C/C=C/c1ccc(OC)cc1`, the fold change was 0.85 (inactive) and 0.895 (inactive) in experiment [1] (setting [6]); 3 and 1.61 in experiment [1] (setting [7]). Besides, the cell count in experiment [1] (setting [8]) was 10200 and 9980; in experiment [1] (setting [9]), 11900 and 11200. For the same compound, the figures for the z-score in experiment [2] (setting [10]), in experiment [2] (setting [11]) and in experiment [4] were -0.525 (inactive), -1.37 and 0.095 (inactive), respectively. For the same compound, the remaining NAD in experiment [3] was 10 nM (inactive). In experiment [5], the luciferase signal is 76 AU (inactive).

Consider `CC(C)(O)c1ccccc1CC[C@@H](SCC1(CC(=O)O)CC1)c1cccc(/C=C/c2ccc3ccc(Cl)cc3n2)c1`, for which the fold change in experiment [1] (setting [6]) is 0.896 (inactive); in experiment [1] (setting [7]), 1.4. The cell count in experiment [1] (setting [8]) was 9780; in experiment [1] (setting [9]) it was 10900. For the same compound, the z-score in experiment [2] (setting [10]) was 0.313 (inactive) and -0.452 (inactive); in experiment [2] (setting [11]), 0.134 and -0.566; in experiment [4], 0.48 (inactive). Besides, the remaining NAD in experiment [3] is 10 nM (inactive).
